Compounds without any hit were thinned out: in the full panel of roughly 83,000, 20% have a hit.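 Single-dose data. Exposure time 48 hours. Values below 10 considered active.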 The source made the active and inactive calls.
Key:
Test in all cases: NCI-60 one-dose screen, 48 h (100 = growth as untreated, 0 = no growth, -100 = all killed)
Conditions in all cases: 10 µM unless noted
SR leukemia = system: SR leukemia
RPMI-8226 leukemia = system: RPMI-8226 leukemia
OVCAR-8 ovarian = system: OVCAR-8 ovarian
OVCAR-5 ovarian = system: OVCAR-5 ovarian
OVCAR-4 ovarian = system: OVCAR-4 ovarian
SK-OV-3 ovarian = system: SK-OV-3 ovarian
IGROV1 ovarian = system: IGROV1 ovarian
HS 578T breast = system: HS 578T breast
NCI/ADR-RES ovarian = system: NCI/ADR-RES ovarian
T-47D breast = system: T-47D breast
BT-549 breast = system: BT-549 breast
MDA-MB-435 melanoma = system: MDA-MB-435 melanoma
SW-620 colon = system: SW-620 colon
MCF7 breast = system: MCF7 breast
HCT-116 colon = system: HCT-116 colon
HCC-2998 colon = system: HCC-2998 colon
KM12 colon = system: KM12 colon

Measured: growth

CCOC(=O)c1c(Nc2ccccc2)nn2c(-c3ccc(Cl)cc3)ccnc12
inactive: SR leukemia 72.7% | RPMI-8226 leukemia 91.7% | OVCAR-8 ovarian 80.6% | OVCAR-5 ovarian 87.2% | OVCAR-4 ovarian 66.5% | SK-OV-3 ovarian 75.4% | IGROV1 ovarian 80.5% | HS 578T breast 72.6% | NCI/ADR-RES ovarian 63.6% | T-47D breast 64.2% | BT-549 breast 103% | MDA-MB-435 melanoma 84.2% | SW-620 colon 84.2% | MCF7 breast 81.3% | HCT-116 colon 61.1% | HCC-2998 colon 91% | KM12 colon 89.1%

COC(=O)c1[nH]nc2c1C1(C(=O)c3cccc4cccc1c34)C(C#N)=C(N)O2 (configuration not stated)
inactive: SR leukemia 115% | RPMI-8226 leukemia 104% | OVCAR-8 ovarian 92% | OVCAR-5 ovarian 101% | OVCAR-4 ovarian 97.5% | SK-OV-3 ovarian 85.3% | IGROV1 ovarian 95.5% | HS 578T breast 86.8% | NCI/ADR-RES ovarian 106% | T-47D breast 104% | BT-549 breast 124% | MDA-MB-435 melanoma 106% | SW-620 colon 100% | MCF7 breast 84.3% | HCT-116 colon 101% | HCC-2998 colon 106% | KM12 colon 97.8%

COc1ccc(C(=O)Nc2ncc(Cc3ccccc3Cl)s2)cc1
active: HS 578T breast 8.76% | NCI/ADR-RES ovarian 5.87% | MDA-MB-435 melanoma -5.1% | HCT-116 colon 7.77% | HCC-2998 colon 6.97% | KM12 colon 9.41%
inactive: SR leukemia 16.4% | RPMI-8226 leukemia 22.2% | OVCAR-8 ovarian 12.3% | OVCAR-5 ovarian 36.5% | OVCAR-4 ovarian 62.1% | SK-OV-3 ovarian 29% | IGROV1 ovarian 28.2% | T-47D breast 34.3% | BT-549 breast 54.8% | SW-620 colon 25.3% | MCF7 breast 14.3%

CC(=O)N1N=C(c2cccc(-n3cccc3)c2)CC1c1cccc(F)c1 (configuration not stated)
inactive: SR leukemia 96.2% | RPMI-8226 leukemia 93.7% | OVCAR-8 ovarian 98.2% | OVCAR-5 ovarian 95.8% | OVCAR-4 ovarian 101% | SK-OV-3 ovarian 97.3% | IGROV1 ovarian 96.9% | HS 578T breast 91% | NCI/ADR-RES ovarian 95.9% | T-47D breast 89% | BT-549 breast 126% | MDA-MB-435 melanoma 102% | SW-620 colon 96% | MCF7 breast 75.1% | HCT-116 colon 92.5% | HCC-2998 colon 106%

CC(C)(C)c1ccc(-c2nnc(-c3nc4ccccc4nc3Cl)o2)cc1
active: HS 578T breast -8.86% | T-47D breast -70.5% | MCF7 breast -65.9%
inactive: SR leukemia 91.3% | RPMI-8226 leukemia 65.9% | OVCAR-8 ovarian 84.2% | OVCAR-5 ovarian 99.1% | OVCAR-4 ovarian 82.2% | SK-OV-3 ovarian 95.9% | IGROV1 ovarian 72.5% | NCI/ADR-RES ovarian 82.5% | BT-549 breast 104% | MDA-MB-435 melanoma 69% | SW-620 colon 66.2% | HCT-116 colon 14.2% | HCC-2998 colon 98.5% | KM12 colon 65.8%

CCNC(=O)N1CCc2cc(OC)c(OCCc3ccc(OC)nc3)cc2C1c1ccc(OC)cc1C (configuration not stated)
inactive: SR leukemia 10.9% | RPMI-8226 leukemia 31.4% | OVCAR-8 ovarian 42.4% | OVCAR-5 ovarian 51% | OVCAR-4 ovarian 67.1% | SK-OV-3 ovarian 54.6% | IGROV1 ovarian 33.8% | HS 578T breast 29.8% | NCI/ADR-RES ovarian 23.5% | T-47D breast 49% | BT-549 breast 29.2% | MDA-MB-435 melanoma 15% | SW-620 colon 16% | MCF7 breast 22.2% | HCT-116 colon 14.4% | HCC-2998 colon 42.8% | KM12 colon 21.2%

Nc1nc(-c2cccc([N+](=O)[O-])c2)c(N=Nc2ccccc2)s1
inactive: SR leukemia 56.1% | RPMI-8226 leukemia 52.9% | OVCAR-8 ovarian 58.2% | OVCAR-5 ovarian 79.4% | OVCAR-4 ovarian 59.2% | SK-OV-3 ovarian 62.3% | IGROV1 ovarian 82.5% | HS 578T breast 70.4% | NCI/ADR-RES ovarian 54.9% | T-47D breast 40.5% | BT-549 breast 73.2% | MDA-MB-435 melanoma 64.9% | SW-620 colon 64.9% | MCF7 breast 51.9% | HCT-116 colon 54.8% | HCC-2998 colon 71.6% | KM12 colon 44%

Nc1nc(-c2cccc([N+](=O)[O-])c2)c(N=Nc2cccc([N+](=O)[O-])c2)s1
inactive: SR leukemia 67.5% | RPMI-8226 leukemia 34.3% | OVCAR-8 ovarian 19.9% | OVCAR-5 ovarian 53.4% | IGROV1 ovarian 27.6% | HS 578T breast 37.6% | NCI/ADR-RES ovarian 18.6% | T-47D breast 31% | MDA-MB-435 melanoma 36.2% | SW-620 colon 18.5% | MCF7 breast 13.1% | HCC-2998 colon 59.8% | KM12 colon 48.2%
active: OVCAR-4 ovarian -15.2% | SK-OV-3 ovarian -78% | BT-549 breast -41.4% | HCT-116 colon -44.1%

c1cc(-c2nc3ccc4[nH]ncc4c3c3c2CCCC3)[nH]n1
active: SR leukemia 7.95% | SK-OV-3 ovarian 9.7%
inactive: RPMI-8226 leukemia 55.1% | OVCAR-8 ovarian 70.2% | OVCAR-5 ovarian 89% | OVCAR-4 ovarian 89.6% | IGROV1 ovarian 44.5% | HS 578T breast 41.3% | NCI/ADR-RES ovarian 78.8% | T-47D breast 73.8% | BT-549 breast 31.2% | MDA-MB-435 melanoma 10.5% | SW-620 colon 25% | MCF7 breast 40% | HCT-116 colon 25.6% | HCC-2998 colon 78.9% | KM12 colon 24%
